Experimental data as given in the supplement of paper PMC9694430.

Legend:
Assay in all cases: thermal shift delta Tm vs DMSO control; higher = stronger stabilization (binding)
Details in all cases: 12.5 µM; protein concentration 2 µM
LOC_OS01G01410-cb001 = system: LOC_OS01G01410-cb001
Method in brief: (§1)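 Thermal shift values come from differential scanning fluorimetry on purified rice kinase domains made in E. coli, with melting temperatures obtained from Boltzmann fits. Samples of 19.5 μl held 2 μM kinase, 100 mM potassium phosphate pH 7.5, 150 mM NaCl, 10% glycerol, 5 × SYPRO Orange and compound in DMSO, and were heated from 25°C to 95°C at 0.05°C/s. Each shift is a triplicate mean relative to the DMSO-only protein sample.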

LOC_OS01G02750-cb003 = system: LOC_OS01G02750-cb003
Method in brief: as §1

LOC_OS01G10900-cb004 = system: LOC_OS01G10900-cb004
Method in brief: as §1

LOC_OS01G13800-cb001 = system: LOC_OS01G13800-cb001
Method in brief: as §1

LOC_OS01G14860-cb001 = system: LOC_OS01G14860-cb001
Method in brief: as §1

LOC_OS01G21960-cb002 = system: LOC_OS01G21960-cb002
Method in brief: as §1

LOC_OS01G39600-cb002 = system: LOC_OS01G39600-cb002
Method in brief: as §1

LOC_OS01G48390-cb002 = system: LOC_OS01G48390-cb002
Method in brief: as §1

LOC_OS01G51400-cb002 = system: LOC_OS01G51400-cb002
Method in brief: as §1

LOC_OS01G52050-cb004 = system: T1, LOC_OS01G52050-cb004
T1 sequence (whole entry): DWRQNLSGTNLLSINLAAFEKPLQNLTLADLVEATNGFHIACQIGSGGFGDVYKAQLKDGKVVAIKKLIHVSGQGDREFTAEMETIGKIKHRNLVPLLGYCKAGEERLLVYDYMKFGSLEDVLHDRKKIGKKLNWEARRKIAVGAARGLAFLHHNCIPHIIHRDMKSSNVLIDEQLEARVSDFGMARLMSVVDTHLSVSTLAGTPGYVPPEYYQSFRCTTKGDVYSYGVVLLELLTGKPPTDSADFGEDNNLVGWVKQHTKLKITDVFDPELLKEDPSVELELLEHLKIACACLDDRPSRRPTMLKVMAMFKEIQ
Method in brief: as §1
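Note: purified Escherichia coli-expressed rice kinase domain construct.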

| SMILES | thermal shift delta Tm (LOC_OS01G01410-cb001) | thermal shift delta Tm (LOC_OS01G02750-cb003) | thermal shift delta Tm (LOC_OS01G10900-cb004) | thermal shift delta Tm (LOC_OS01G13800-cb001) | thermal shift delta Tm (LOC_OS01G14860-cb001) | thermal shift delta Tm (LOC_OS01G21960-cb002) | thermal shift delta Tm (LOC_OS01G39600-cb002) | thermal shift delta Tm (LOC_OS01G48390-cb002) | thermal shift delta Tm (LOC_OS01G51400-cb002) | thermal shift delta Tm (LOC_OS01G52050-cb004) |
| --- | --- | --- | --- | --- | --- | --- | --- | --- | --- | --- |
| Cc1cc(Nc2cc(N3CCN(C)CC3)nc(/C=C/c3ccccc3)n2)n[nH]1 | 2.2 °C | 1.8 °C | 1.93 °C | -0.23 °C | 2.99 °C | 2.75 °C | 2.83 °C | 2.45 °C | 0.24 °C | 3.7 °C |
| C[C@@H]1COCCN1c1cc(=O)n2c(n1)N(Cc1cncc(Cl)c1)[C@H](C(F)(F)F)CC2 | 0.21 °C | 1.55 °C | 0.48 °C | 1.15 °C | 0.32 °C | 0.45 °C | 0.34 °C | 0.95 °C | 0.31 °C | 0.49 °C |
| Cc1cc(Nc2ncc(Cl)c(Nc3ccccc3S(=O)(=O)C(C)C)n2)c(OC(C)C)cc1C1CCNCC1 [Ceritinib (LDK378)] | 0.47 °C | 1.1 °C | 0.21 °C | -0.57 °C | 0.83 °C | 0.34 °C | 2.1 °C | 0.85 °C | 0.35 °C | 0.22 °C |
| Nc1ccc(-c2ccc3ncc4ccc(=O)n(-c5cccc(C(F)(F)F)c5)c4c3c2)cn1 [Torin 2] | 1.14 °C | 1.23 °C | -0.05 °C | -0.87 °C | 2.07 °C | 1.41 °C | 0.74 °C | 0.94 °C | 0.41 °C | 0.7 °C |
| COc1cc2ncnc(Sc3nnc(C)s3)c2cc1OC | 1.2 °C | 0.37 °C | 0.57 °C | -0.34 °C | 0.11 °C | 0.06 °C | -0.24 °C | 2.02 °C | 0.02 °C | 0.91 °C |
| Fc1ccc2[nH]ccc2c1-c1nc(N2CCOCC2)c2sc(CN3CCN(CC4CC4)CC3)cc2n1 | 0.26 °C | 0.77 °C | 2.96 °C | -0.36 °C | 0.37 °C | -0.01 °C | -0.27 °C | 0.62 °C | -0.02 °C | 0.03 °C |
| CCc1cc(Nc2nccc(-c3c(-c4ccc(OC)c(C(=O)Nc5c(F)cccc5F)c4)nc4ccccn34)n2)c(OC)cc1N1CCC(N2CCN(S(C)(=O)=O)CC2)CC1 | 1.23 °C | -0.77 °C | 0.34 °C | 0.56 °C | 0.33 °C | 1.05 °C | 1.04 °C | 0.41 °C | 0.3 °C | 0.04 °C |
| C[C@H](Nc1ncnc2[nH]cnc12)c1cc2ccc(F)cc2nc1-c1ccccn1 | 0.51 °C | 2.1 °C | 0.26 °C | 0.16 °C | 0.16 °C | 0.92 °C | -0.54 °C | 0.94 °C | 0.64 °C | 0.37 °C |
| Cn1c(=O)c(Oc2ccc(F)cc2F)cc2cnc(NC(CCO)CCO)nc21 | 0.37 °C | 0.46 °C | 1.21 °C | 0.21 °C | 0.44 °C | 0.89 °C | 0.22 °C | -0.01 °C | -0.14 °C | 0.02 °C |
| CC(C)(CO)n1cc(C(=O)c2cncc(NC(=O)Cc3ccc(Cl)cn3)c2)c2cnc(N)nc21 | 0.23 °C | 0.58 °C | 0.35 °C | 0.55 °C | 0.5 °C | 0.13 °C | 0.32 °C | 0.37 °C | -0.05 °C | 2.82 °C |
| COCCOc1cnc2ccn([C@H](C)c3nnc4c(F)cc(-c5cnn(C)c5)cn34)c(=O)c2c1 | 0.44 °C | 0.28 °C | 0.34 °C | -0.27 °C | 0.15 °C | 0.42 °C | -0.26 °C | 0.28 °C | 0.32 °C | 0.4 °C |
| CC#CC(=O)Nc1ccc2ncnc(Nc3cccc(Br)c3)c2c1 | 2.55 °C | 1.15 °C | 2.56 °C | 0.12 °C | 1.15 °C | 0.48 °C | -0.38 °C | 2.25 °C | 0.38 °C | 1.8 °C |
| NC(=O)c1ccc(N(C(N)=O)c2c(F)cccc2F)nc1-c1ccc(F)cc1F | 0.34 °C | 0.53 °C | 0.19 °C | -0.47 °C | -0.12 °C | 0.57 °C | -1.78 °C | 0.07 °C | 0.14 °C | -0.21 °C |
| OCCn1cc(-c2cnc3nnn(Cc4ccc5ncccc5c4)c3n2)cn1 | 0.52 °C | 0.79 °C | -0.12 °C | -0.25 °C | 0.12 °C | 0.14 °C | 0.11 °C | 0.2 °C | 0.09 °C | 0.09 °C |
| Cc1cc(Nc2cc(N)ncn2)c(=O)n2c1C(=O)NC21CCCCC1 | 0.09 °C | 0.56 °C | 3.66 °C | -0.03 °C | 1.91 °C | 0.49 °C | -0.58 °C | -0.04 °C | 0.24 °C | -0.14 °C |
| O=C1NC(=O)C(c2ccccc2[N+](=O)[O-])=C1Nc1ccc(O)c(Cl)c1 | 0.62 °C | -1.98 °C | 0.16 °C | 0.72 °C | 0.92 °C | 1.43 °C | -0.46 °C | 0.67 °C | 0.04 °C | -0.24 °C |
| COc1c(C)c(C(=O)c2ccc(N)c(C(=O)O)c2)n2ccccc12 | 0.21 °C | 1.05 °C | 0.42 °C | -0.23 °C | 0.24 °C | 0.79 °C | -11.6 °C | 0.46 °C | 0.21 °C | 0.12 °C |
| CNC(=O)c1ccccc1Nc1nc(Nc2ccc(N3CCOCC3)cc2OC)ncc1Cl | 0.74 °C | 1.05 °C | 1.53 °C | -0.3 °C | 0.28 °C | 0.37 °C | -6.71 °C | 0.8 °C | 0.36 °C | 1.17 °C |
